RPL19A-GFP yeast: modulators of TOR pathway RPL19A-GFP in S. cerevisiae. S. cerevisiae RPL19A-GFP strain, flow cytometry, 3 h; active compounds read low. percent response vs DMSO, % at 10 µM. hit rate 0.3% among 330,000. AID 2025;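 active = percent response vs DMSO below 50%; inconclusive = fewer than 70 events counted for the yeast strain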;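 note: median channel GFP fluorescence of the barcoded RPL19A-GFP strain; ratio of sample median GFP to plate DMSO average so 100% = DMSO; lower means less RPL19A-GFP as with rapamycin TOR inhibition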
AGP1-GFP MLPCN: yeast TOR pathway AGP1-GFP modulation. hit rate 0.02% among 320,000. S. cerevisiae AGP1-GFP multiplex flow cytometry, 3 h; GFP as percent of DMSO wells. GFP response vs DMSO, % at 10 µM. AID 2066;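 active = GFP response relative to DMSO above a set limit, near screen average plus 3 SD, cut at about 150% in these data; inconclusive = fewer than 70 cells counted for the yeast strain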;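 note: median GFP channel fluorescence of the gated AGP1 strain per well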
LAP4 TOR yeast: modulators of TOR pathway LAP4-GFP in S. cerevisiae; hit rate 0.34% among 320,000; GFP response vs DMSO, % at 10 µM; S. cerevisiae LAP4-GFP multiplex, flow cytometry GFP, 3 h; median GFP as percent of DMSO wells;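 active = GFP response vs DMSO above a set limit, about the screen mean plus 3 SD, cut at about 150% in these data; inconclusive = under 70 cell events counted for the yeast strain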
CIT2 TOR yeast: alters CIT2-GFP fluorescence in TOR pathway yeast screen; GFP response vs DMSO, % at 10 µM; S. cerevisiae CIT2-GFP strain, flow cytometry, 3 h; 100 means same as DMSO wells; hit rate 0.065% among 320,000; AID 2029;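 active = GFP response relative to DMSO above a set limit, near the screen mean plus 3 SD, cut at about 150% in these data; inconclusive = Fewer than 70 cells measured for a yeast strain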;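 note: ratio of well median GFP fluorescence to mean of DMSO wells on the plate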
MEP2 TOR yeast: yeast TOR pathway MEP2-GFP modulation | S. cerevisiae MEP2-GFP strain, flow cytometry GFP, 3 h; 100% = DMSO control level | GFP response vs DMSO, % at 10 µM | hit rate 0.51% among 330,000;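 active = GFP response versus DMSO above a set limit, roughly screen mean plus 3 SD, cut at about 180% in these data; inconclusive = fewer than 70 cells counted for a yeast strain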;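 note: median GFP fluorescence of the barcode-gated MEP2-GFP cells per well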
Active calls of the source: *; ? = inconclusive; . = no result shown; [ ] = dose if it differs, or a comment. Shown are actives, neighbours in structure and some others; about 0.93% of the full set was active somewhere.

SMILES	RPL19A-GFP yeast	AGP1-GFP MLPCN	LAP4 TOR yeast	CIT2 TOR yeast	MEP2 TOR yeast
COc1ccc(-c2csc(Nc3ncccc3C)n2)cc1	79	.	151*	107	128
O=C(c1ccco1)N1CCN(C(c2coc3ccc(Cl)cc3c2=O)c2nnnn2C2CCCC2)CC1 (configuration not stated)	20*[may fluoresce violet]	?	93	?	416*[may fluoresce violet]
O=C(CC(=O)NC1CCCCC1)N/N=C/c1ccc(Cl)cc1	71	25	81	?	230*[may fluoresce violet]
Cc1ccc(NN2C(=O)C=CC2=O)cc1	104	105	96	99	102
COc1ccc(-c2nnc(SCC(=O)NC3CCCCC3)o2)cc1	62	32	98	?	200*[may fluoresce violet]
C=CCn1c(C)cc(C(=O)CN2C(=O)NC3(CCCc4ccccc43)C2=O)c1C (configuration not stated)	27*[may fluoresce violet]	?	91	?	437*[may fluoresce violet]
CCN(CC)CCN(C(=O)c1ccc2c(c1)CCCC2)c1nc2cc(OC)c(OC)cc2s1	114	129	154*	117	125
CNc1nc(C)c([N+](=O)[O-])c(Nc2ccc(OC)cc2)n1	106	104	101	105	107
CC(=O)c1c(C)[nH]c(C(=O)COC(=O)c2cc(C)oc2C)c1C	101	104	110	104	108
CCOc1ccc(CNS(=O)(=O)c2ccc3c(c2)CC(=O)N3C)cc1	17*[may fluoresce violet]	?	72	?	170
COCCSc1nnc(NC(=O)Cc2ccc(OC)cc2)s1	88	92	95	91	87
CCCN1C(=O)c2cc(C(=O)Nc3ccc(OC)cc3OC)ccc2C1Nc1ccc(OC)cc1OC (configuration not stated)	76	16	77	?	261*[may fluoresce violet]
C[C@@H](C(=O)Nc1nc2ccc(F)cc2s1)N1C(=O)C2CC=CCC2C1=O (some centres not stated)	65	156*	189*	139	612*
CSc1ccc(/C=N/NC(=O)c2cccc(O)c2)cc1	62	24	97	?	188*[may fluoresce violet]
CC(=O)Nc1ccc(S(=O)(=O)N(C)c2ccc(OCCOc3ccccc3F)cc2)cc1	92	99	107	92	95
CN1C(=O)/C(=C/c2ccc(-c3ccccc3[N+](=O)[O-])o2)SC1=Nc1ccc(Cl)c(C(=O)O)c1	41*[may fluoresce violet]	?	60	?	126
CC(=O)c1cc2c(cc1NC(=O)CSc1nc3ccccc3o1)OCO2	41*[may fluoresce violet]	.	93	?	292*[may fluoresce violet]
O=C(C1CCN(S(=O)(=O)c2cnc[nH]2)CC1)N1CCc2ccccc2C1	47*[may fluoresce violet]	18	102	.	454*[may fluoresce violet]
Cc1ccc(C)c(S(=O)(=O)ON2C(=O)c3ccccc3C2=O)c1	92	68	137	81	85
CCSc1nnc(NC(=O)CN2C(=O)NC3(CCCC3)C2=O)s1	99	99	99	99	113
c1cc2c(cc1C1CCCCC1)c1c3n2CCCNC3CCC1 (configuration not stated)	74	70	188*	72	130
C/C(=N\NC(=O)c1cc(Br)ccc1O)c1ccccn1	108	96	120	89	118
C#CCOCCOCCOCCNc1nc(N2CCN(C(=O)CCCCCCCCCCNC(=O)Cn3cc(CCCCCN)nn3)CC2)nc(N2CCN(C(=O)CCCCCCCCCCNC(=O)[C@@H](CCC(=O)O)n3cc(CCCCCN)nn3)CC2)n1	93	84	145	88	90
O=C(O)c1ccc2c3c(ncnc13)-c1ccccc1C2=O	101	99	170*	116	150
O=C1/C(=C/c2ccco2)SC(=S)N1C1CCS(=O)(=O)C1 (configuration not stated)	16*[may fluoresce violet]	?	?	?	?
SMILES	RPL19A-GFP yeast	AGP1-GFP MLPCN	LAP4 TOR yeast	CIT2 TOR yeast	MEP2 TOR yeast
O=C1CSC(c2cn(-c3ccccc3)nc2-c2ccc3c(c2)OCCO3)N1CCN1CCOCC1 (configuration not stated)	37*[may fluoresce violet]	28	95	?	351*[may fluoresce violet]
COC(=O)c1cn(Cc2ccccn2)c(=O)c2ccccc12	96	94	97	99	96
O=C(Nc1cccnc1)c1ccc(F)c(S(=O)(=O)N2CCOCC2)c1	28*[may fluoresce violet]	?	?	?	?
Fc1ccccc1N=C1NN=C(c2ccccc2)CS1	112	99	109	105	104
COc1ccc(CNc2nc(-c3cccnc3)nn2C(=O)c2ccco2)cc1	.	?	101	?	280*[may fluoresce violet]
O=C(c1cccc(F)c1)N1CCC(N2CCOCC2)CC1	.	33	84	?	262*[may fluoresce violet]

High-throughput results as filed in PubChem BioAssay.
